Laboratory results as given in PubChem BioAssay (NCATS).
Several values for one entry are separate records, joined by “and”; a condition that tells them apart may be missing. Identical values can stand only once. Results filed as inconclusive are left out. Where a call stands in place of a potency, no number is given. More than one record can exist for a structure, and the calls need not agree. Activity calls are given as the source filed them. Unless noted, calls come from the whole dose curve; as a rule, active = well fitted curve in the direction sought with a large enough effect; inconclusive = small, poorly fitted or top-dose-only effect, or another doubt; inactive = no such curve, though single readings can be large; an effect the other way counts as inactive or inconclusive.

Columns and labels:
[1] = qHTS assay for measurement of the activity of small molecule inhibitors on Zika virus induced Caspase-3 activity in human iPSC derived neural progenitor cells (hNPCs) (AID 1224857); note: nearly all actives have a fitted effect of over 65% in size; note: potency is the fitted concentration of half-maximal effect
In short: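 Human iPSC-derived neural progenitor cells pretreated 1 hr with compounds, then infected with Zika virus (2 FFU/cell) for 6 hours at 37 C. Caspase-3/7 measured by Caspase-Glo luminescence; % inhibition calculated from induction scaled to uninfected (0%) and infected (100%) wells.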

[2] = qHTS assay for measurement of the activity of small molecule inhibitors on Zika virus induced Caspase-3 activity in human astrocytoma cells (AID 1224859)
In short: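 SNB-19 astrocytoma cells, 250/well, pretreated 1 h with compounds, then Zika virus at 2 FFU/cell for 6 h at 37 C; Caspase-Glo 3/7 luminescence after 30 min; percent inhibition normalised to uninfected and infected controls.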

[3] = qHTS Screen of the MIPE 4.0 Collection Against Ewings Sarcoma (RDES) (AID 1259252); note: nearly all actives have a fitted effect of over 35% in size; note: potency is the fitted concentration of half-maximal effect
In short: (§1)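 Viability screen: 48 h incubation at 37C, 95% humidity, 5% CO2 with serially titrated compound, followed by CellTiter-Glo readout.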

[4] = qHTS Screen of the MIPE 4.0 Collection Against Ewings Sarcoma (TC71) (AID 1259253); note: nearly all actives have a fitted effect of over 40% in size; note: potency is the fitted concentration of half-maximal effect
In short: as §1

[5] = qHTS Screen of the MIPE 4.0 Collection Against Ewings Sarcoma (EW8) (AID 1259255); note: nearly all actives have a fitted effect of over 35% in size; note: potency is the fitted concentration of half-maximal effect
In short: as §1

[6] = qHTS Screen of the MIPE 4.0 Collection Against Ewings Sarcoma (TC32) (AID 1259256); note: nearly all actives have a fitted effect of over 45% in size; note: potency is the fitted concentration of half-maximal effect
In short: as §1

[7] = P-glycoprotein substrates identified in KB-8-5-11 adenocarcinoma cell line, qHTS therapeutic library screen (AID 1346987); note: nearly all actives have a fitted effect of over 65% in size; note: potency is the fitted concentration of half-maximal effect
In short: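 P-gp-mediated resistance screen: KB-8-5-11 cells treated 72 h with compounds in dose-response. CellTiter-Glo viability.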

[8] = Natriuretic polypeptide receptor (hNpr1) antagonism - Pilot counterscreen GloSensor control cell line (AID 1347045; calls by dose curve; note: series mostly up to about 38 µM)
In short: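 This counterscreen uses HEK293 cells expressing the GIP/pGS-40F cGMP biosensor. Compound-treated cells are challenged with 50 uM sodium nitroprusside, and the luciferase signal is compared before and after stimulation.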

[9] = molecular target: Atrial natriuretic peptide receptor 1 (Homo sapiens) (UniProt P16066); assay: Natriuretic polypeptide receptor (hNpr1) antagonism - Pilot screen (AID 1347049; calls by dose curve;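 note: agonist-evoked cGMP luminescence read 20 min after hNppA addition; series mostly up to about 58 µM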)
Chain of Atrial natriuretic peptide receptor 1 (Homo sapiens) (P16066 whole entry, looked up): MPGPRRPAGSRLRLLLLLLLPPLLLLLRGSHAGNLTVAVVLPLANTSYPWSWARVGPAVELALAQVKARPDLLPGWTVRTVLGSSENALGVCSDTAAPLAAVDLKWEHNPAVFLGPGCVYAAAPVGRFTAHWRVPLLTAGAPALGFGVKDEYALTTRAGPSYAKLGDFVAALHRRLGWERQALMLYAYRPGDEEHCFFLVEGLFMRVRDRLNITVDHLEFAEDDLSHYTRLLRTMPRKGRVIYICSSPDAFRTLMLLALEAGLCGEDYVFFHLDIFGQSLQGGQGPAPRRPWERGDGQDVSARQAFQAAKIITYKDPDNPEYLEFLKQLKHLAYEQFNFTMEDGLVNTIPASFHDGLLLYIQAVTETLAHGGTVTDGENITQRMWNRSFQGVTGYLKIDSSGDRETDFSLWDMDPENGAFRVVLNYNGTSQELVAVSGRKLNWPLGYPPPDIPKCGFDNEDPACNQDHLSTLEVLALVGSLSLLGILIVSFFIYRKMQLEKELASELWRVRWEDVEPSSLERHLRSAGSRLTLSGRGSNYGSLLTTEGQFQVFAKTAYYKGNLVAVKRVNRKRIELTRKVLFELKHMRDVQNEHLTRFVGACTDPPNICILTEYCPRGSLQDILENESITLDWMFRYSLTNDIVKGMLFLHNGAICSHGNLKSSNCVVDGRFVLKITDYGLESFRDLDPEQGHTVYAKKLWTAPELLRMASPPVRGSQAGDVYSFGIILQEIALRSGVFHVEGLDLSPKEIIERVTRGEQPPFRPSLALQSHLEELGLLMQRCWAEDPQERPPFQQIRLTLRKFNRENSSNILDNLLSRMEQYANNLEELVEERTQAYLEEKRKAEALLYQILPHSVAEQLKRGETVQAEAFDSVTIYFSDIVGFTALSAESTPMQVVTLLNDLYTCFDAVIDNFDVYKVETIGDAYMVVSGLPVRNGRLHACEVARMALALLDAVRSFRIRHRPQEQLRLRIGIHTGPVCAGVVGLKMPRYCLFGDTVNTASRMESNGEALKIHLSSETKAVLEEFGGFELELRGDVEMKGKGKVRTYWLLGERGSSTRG
In short: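 HEK293 cells expressing hNpr1 and GloSensor cGMP luciferase, 1500/well, loaded with 2% GloSensor reagent 2 h, compound 30 min at room temperature; luminescence read before and 20 min after 0.1 nM hNppA stimulation.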

[10] = molecular target: Atrial natriuretic peptide receptor 2 (Homo sapiens) (UniProt P20594); assay: Natriuretic polypeptide receptor (hNpr2) antagonism - Pilot subtype selectivity assay (AID 1347050; calls by dose curve)
Chain of Atrial natriuretic peptide receptor 2 (Homo sapiens) (P20594 whole entry, looked up): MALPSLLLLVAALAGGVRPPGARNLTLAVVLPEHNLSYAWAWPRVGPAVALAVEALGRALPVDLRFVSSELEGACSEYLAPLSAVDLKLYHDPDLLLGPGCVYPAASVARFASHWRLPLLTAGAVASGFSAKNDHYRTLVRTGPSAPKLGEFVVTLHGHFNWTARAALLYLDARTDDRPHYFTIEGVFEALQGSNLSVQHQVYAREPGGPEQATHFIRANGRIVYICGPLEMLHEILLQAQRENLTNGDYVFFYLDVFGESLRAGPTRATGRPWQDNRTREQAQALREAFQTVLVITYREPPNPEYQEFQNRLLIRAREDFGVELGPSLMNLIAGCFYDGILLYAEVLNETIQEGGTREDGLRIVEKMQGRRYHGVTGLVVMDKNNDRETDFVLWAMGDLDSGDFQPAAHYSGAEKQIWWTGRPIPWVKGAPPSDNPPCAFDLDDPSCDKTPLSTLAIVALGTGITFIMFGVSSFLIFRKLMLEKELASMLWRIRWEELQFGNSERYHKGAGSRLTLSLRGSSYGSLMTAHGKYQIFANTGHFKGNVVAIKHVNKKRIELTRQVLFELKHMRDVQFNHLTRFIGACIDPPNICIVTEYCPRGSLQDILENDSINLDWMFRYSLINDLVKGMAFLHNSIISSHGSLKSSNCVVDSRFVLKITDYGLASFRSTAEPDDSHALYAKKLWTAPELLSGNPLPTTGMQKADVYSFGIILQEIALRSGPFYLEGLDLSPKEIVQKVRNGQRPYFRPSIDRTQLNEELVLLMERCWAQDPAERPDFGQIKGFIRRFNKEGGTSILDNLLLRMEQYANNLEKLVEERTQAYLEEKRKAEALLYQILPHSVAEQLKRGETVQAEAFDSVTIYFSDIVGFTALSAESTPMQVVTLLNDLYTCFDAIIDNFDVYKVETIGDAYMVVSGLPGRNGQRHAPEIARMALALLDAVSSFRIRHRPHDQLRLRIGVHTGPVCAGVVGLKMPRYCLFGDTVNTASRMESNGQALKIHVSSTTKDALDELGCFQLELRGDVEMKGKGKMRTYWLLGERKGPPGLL
In short: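 HEK293 cells expressing hNpr2 and a GloSensor cGMP luciferase sensor, 1500/well, preloaded 2 h with 2% GloSensor reagent, compound 30 min, then 1 nM hNppC for 20 min. Antagonism from luminescence after versus baseline pre-read; LOPAC in 1:5 titrations.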

[11] = NS1 protein of Zika virus - qHTS assay to identify small molecule inhibitors in human HEK 293 cells (AID 1347053); note: series mostly up to about 46 µM; nearly all actives have a fitted effect of over 55% in size
In short: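 HEK 293 cells pretreated with compound for 1 h, then infected with ZIKV MR766 (MOI 0.5) for 24 h at 37 C. NS1 detected by TR-FRET with two anti-NS1 antibodies; normalized to uninfected (0%) and infected (100%) wells.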

[12] = molecular target: Tyrosine-protein phosphatase non-receptor type substrate 1 (Homo sapiens) + Leukocyte surface antigen CD47 (Homo sapiens) (UniProt P78324+Q08722); assay: CD47-SIRPalpha protein protein interaction - LANCE assay qHTS validation (AID 1347057; active = well fitted curve in the direction sought with a large enough effect in the signal ratio, with a control signal flat, not every such curve was filed as active; the % refers to the signal ratio; note: series mostly up to about 38 µM)
Chain of Tyrosine-protein phosphatase non-receptor type substrate 1 (Homo sapiens) + Leukocyte surface antigen CD47 (Homo sapiens) (P78324 whole entry, looked up): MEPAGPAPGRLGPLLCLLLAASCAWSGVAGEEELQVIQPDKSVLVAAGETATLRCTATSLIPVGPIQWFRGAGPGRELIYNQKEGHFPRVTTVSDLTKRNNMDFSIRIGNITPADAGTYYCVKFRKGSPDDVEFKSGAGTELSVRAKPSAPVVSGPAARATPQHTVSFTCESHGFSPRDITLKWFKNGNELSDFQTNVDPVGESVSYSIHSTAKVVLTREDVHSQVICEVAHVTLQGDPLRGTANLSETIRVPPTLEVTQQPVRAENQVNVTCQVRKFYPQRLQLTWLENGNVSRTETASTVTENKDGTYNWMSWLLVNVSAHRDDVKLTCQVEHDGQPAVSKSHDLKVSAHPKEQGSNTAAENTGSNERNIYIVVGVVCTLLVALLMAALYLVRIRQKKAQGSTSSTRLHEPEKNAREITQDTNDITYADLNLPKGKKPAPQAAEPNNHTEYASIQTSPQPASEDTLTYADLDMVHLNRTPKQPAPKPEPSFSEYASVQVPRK
Chain of Tyrosine-protein phosphatase non-receptor type substrate 1 (Homo sapiens) + Leukocyte surface antigen CD47 (Homo sapiens) (Q08722 whole entry, looked up): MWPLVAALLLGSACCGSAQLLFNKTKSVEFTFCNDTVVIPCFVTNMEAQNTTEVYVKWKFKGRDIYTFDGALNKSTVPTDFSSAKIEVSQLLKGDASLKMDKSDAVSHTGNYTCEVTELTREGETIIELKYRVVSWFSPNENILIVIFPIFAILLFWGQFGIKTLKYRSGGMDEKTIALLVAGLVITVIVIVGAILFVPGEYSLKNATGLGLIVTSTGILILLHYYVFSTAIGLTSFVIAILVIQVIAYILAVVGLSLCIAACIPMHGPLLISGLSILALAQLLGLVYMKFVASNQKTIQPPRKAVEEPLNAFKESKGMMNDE
In short: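 First, His-tagged CD47 and Eu-labelled anti-His antibody met the compound for 30 min; next, site-specifically biotinylated SIRPalpha was added for 30 min; finally streptavidin-APC was added before reading the TR-FRET ratio.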

[13] = qHTS assay to identify small molecule inhibitors of chordoma cells - UCH-1 (AID 1259355); note: nearly all actives have a fitted effect of over 55% in size; note: potency is the fitted concentration of half-maximal effect; series mostly up to about 46 µM
In short: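 Cells (800/well) were seeded and left overnight at 37 C, 5% CO2, then treated with drugs at 15 concentrations plus a combination mix of auranofin, camptothecin, doxorubicin, rubitecan and topotecan. Viability after 48hr was read by CellTiter-Glo luminescence.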

[14] = qHTS assay to identify small molecule inhibitors of chordoma cells - UCH-2 (AID 1259356); note: series mostly up to about 46 µM
[15] = Identifying Small Molecule Inhibitors of Pancreatic Cancer Stem Cells (SN12C, Adherent) (AID 1259358);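 note: cell survival measured after 48 h of compound exposure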
In short: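 Monolayer and spheroid cultures are compared. Spheroids form over 14 days in stem cell medium on hydrogel-coated low-attachment plates, then are exposed to compound for 48 h before CellTiter-Glo luminescence.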

[16] = Identifying Small Molecule Inhibitors of Pancreatic Cancer Stem Cells (SN12C, Spheroid) (AID 1259360); details: Potency: SN12C spheroid viability
In short: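 Spheroids grown 14 days in stem cell media on nonadherent hydrogel before screening; cells attached 4 h, then compound exposure 48 h at 37C, 5% CO2. CellTiter-Glo luminescence normalized to DMSO (no inhibition) and no-cell wells (full inhibition).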

O=C(O)C1CCCN(CCC=C(c2ccccc2)c2ccccc2)C1 (centres undefined)
Potency [1]: inactive
Potency [2]: inactive
Potency [3]: 11.8 µM (active)
Potency [4]: 9.35 µM (active)
Potency [5]: 13.2 µM (active)
Potency [6]: 9.35 µM (active)
Potency [7]: inactive
Potency [8]: inactive
Potency [9]: inactive
Potency [10]: inactive
Potency [11]: inactive
outcome [12]: inactive

Cc1ncc([N+](=O)[O-])n1CCO
Potency [1]: inactive
Potency [2]: inactive
Potency [3]: inactive
Potency [4]: inactive
Potency [5]: inactive
Potency [6]: inactive
Potency [13]: inactive
Potency [14]: inactive
Potency [11]: inactive

COC(c1ccccc1)(c1ccccc1)[C@H](Oc1nc(C)cc(C)n1)C(=O)O
Potency [1]: inactive
Potency [2]: inactive
Potency [3]: inactive
Potency [4]: inactive
Potency [5]: inactive
Potency [6]: inactive
Potency [13]: inactive
Potency [14]: inactive
Potency [11]: inactive

CC(C(=O)O)c1ccc2c(c1)CC(=O)c1ccccc1S2 (centres undefined)
Potency [1]: inactive
Potency [2]: inactive
Potency [3]: inactive
Potency [4]: inactive
Potency [5]: inactive
Potency [6]: inactive
Potency [7]: inactive
Potency [11]: inactive

CCCCOc1ccc(CC(=O)NO)cc1
Potency [1]: inactive
Potency [2]: inactive
Potency [3]: 6.62 µM (active)
Potency [4]: 7.43 µM (active)
Potency [5]: 10.5 µM (active)
Potency [6]: 5.26 µM (active)
Potency [13]: inactive
Potency [14]: inactive
Potency [11]: inactive

CCCCCCNC(=O)n1cc(F)c(=O)[nH]c1=O
Potency [1]: inactive
Potency [2]: inactive
Potency [3]: 13.2 µM (active)
Potency [4]: 8.33 µM (active)
Potency [6]: 18.7 µM (active)
Potency [13]: inactive
Potency [14]: inactive
Potency [11]: inactive

CCC(=O)O[C@]1(C(=O)CCl)[C@@H](C)C[C@H]2[C@@H]3CCC4=CC(=O)C=C[C@]4(C)[C@@]3(F)[C@@H](O)C[C@@]21C
Potency [1]: inactive
Potency [2]: inactive
Potency [3]: inactive
Potency [4]: inactive
Potency [5]: inactive
Potency [6]: inactive
Potency [14]: inactive
Potency [7]: inactive
Potency [11]: inactive

CN(C)CCc1c[nH]c2ccc(C[C@H]3COC(=O)N3)cc12
Potency [1]: inactive
Potency [2]: inactive
Potency [3]: inactive
Potency [4]: inactive
Potency [5]: inactive
Potency [6]: inactive
Potency [14]: inactive
Potency [7]: inactive
Potency [11]: inactive

OCc1ccc(-c2nn(Cc3ccccc3)c3ccccc23)o1
Potency [1]: inactive
Potency [2]: inactive
Potency [3]: 2.64 µM (active)
Potency [4]: 14.8 µM (active)
Potency [5]: 1.18 µM (active)
Potency [8]: inactive
Potency [9]: inactive
Potency [11]: inactive
outcome [12]: inactive

CC(C)OC(=O)OCOP(=O)(CO[C@H](C)Cn1cnc2c(N)ncnc21)OCOC(=O)OC(C)C
Potency [1]: inactive
Potency [2]: inactive
Potency [3]: inactive
Potency [4]: 18.7 µM (active)
Potency [5]: 23.5 µM (active)
Potency [7]: inactive
Potency [11]: inactive

CO[C@@]12[C@H](COC(N)=O)C3=C(C(=O)C(C)=C(N)C3=O)N1C[C@@H]1N[C@@H]12
Potency [1]: inactive
Potency [2]: inactive
Potency [3]: 0.0332 µM (active)
Potency [4]: 0.0418 µM (active)
Potency [5]: 0.0662 µM (active)
Potency [6]: 0.0037 µM (active)
Potency [13]: 17.8 µM (active)
Potency [14]: inactive
Potency [11]: inactive

NC(=O)c1cccnc1
Potency [1]: inactive
Potency [2]: inactive
Potency [3]: inactive
Potency [4]: inactive
Potency [5]: inactive
Potency [6]: inactive
Potency [14]: inactive
Potency [11]: inactive

CC1(C)[C@H](C(=O)O)N2C(=O)C[C@H]2S1(=O)=O
Potency [1]: inactive
Potency [2]: inactive
Potency [3]: inactive
Potency [4]: inactive
Potency [5]: inactive
Potency [6]: inactive
Potency [7]: inactive
Potency [11]: inactive

CN(Cc1cc(Br)cc(Br)c1N)C1CCCCC1
Potency [1]: inactive
Potency [2]: inactive
Potency [3]: inactive
Potency [4]: inactive
Potency [5]: inactive
Potency [6]: inactive
Potency [14]: inactive
Potency [11]: inactive

Cc1c(-c2ccc(O)cc2)n(Cc2ccc(OCCN3CCCCCC3)cc2)c2ccc(O)cc12
Potency [1]: inactive
Potency [2]: inactive
Potency [3]: inactive
Potency [4]: inactive
Potency [5]: inactive
Potency [6]: inactive
Potency [15]: inactive
Potency [16]: inactive
Potency [11]: inactive

CC1CC2C3CCC4=CC(=O)C=C[C@]4(C)[C@@]3(F)[C@@H](O)C[C@]2(C)[C@@]1(O)C(=O)CO (some centres undefined)
Potency [1]: inactive
Potency [2]: inactive
Potency [3]: inactive
Potency [4]: inactive
Potency [5]: inactive
Potency [6]: inactive
Potency [7]: inactive
Potency [8]: inactive
Potency [9]: inactive
Potency [10]: inactive
Potency [11]: inactive
outcome [12]: inactive

CS(=O)(=O)c1ccc([C@@H](O)[C@@H](CO)NC(=O)C(Cl)Cl)cc1
Potency [1]: inactive
Potency [2]: inactive
Potency [3]: 13.2 µM (active)
Potency [4]: 16.6 µM (active)
Potency [6]: 18.7 µM (active)
Potency [13]: inactive
Potency [14]: inactive
Potency [11]: inactive

CNCC[C@H](Oc1cccc2ccccc12)c1cccs1
Potency [1]: inactive and 23.5 µM (active)
Potency [2]: inactive
Potency [3]: 2.35 µM (active)
Potency [4]: 2.64 µM (active)
Potency [5]: 7.43 µM (active)
Potency [6]: 5.26 µM (active)
Potency [14]: inactive
Potency [7]: inactive

COC(=O)Nc1nc2ccc(Sc3ccccc3)cc2[nH]1
Potency [1]: inactive
Potency [2]: inactive
Potency [3]: 1.66 µM (active)
Potency [4]: 1.66 µM (active)
Potency [5]: 1.32 µM (active)
Potency [6]: 1.18 µM (active)
Potency [14]: inactive
Potency [7]: 495 nM (active) and 1.18 µM (active)
Potency [11]: inactive

CCOC(=O)c1ccc(OC(=O)CCCCCN=C(N)N)cc1
Potency [1]: inactive
Potency [2]: inactive
Potency [3]: inactive
Potency [4]: inactive
Potency [5]: inactive
Potency [6]: inactive
Potency [14]: inactive
Potency [7]: inactive
Potency [11]: inactive

NNC(=O)c1ccncc1
Potency [1]: inactive
Potency [2]: inactive
Potency [3]: inactive
Potency [4]: inactive
Potency [5]: inactive
Potency [6]: inactive
Potency [11]: inactive
